Test results reported in PubChem BioAssay.
The source made the active and inactive calls.

Key:
[1] = system: PRMT1 (protein arginine N-methyltransferase 1); assay: PRMT1 binders on small-molecule microarrays, primary screen, biochemical, small-molecule microarray, 635 nm fluorescence (AID 1088); details: small-molecule microarray binding, higher = more signal;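 also: binding of Prmt1 protein to compounds spotted on small-molecule microarray slides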
[2] = yeast growth modulation, basal conditions, primary screen, YJM789 clinical isolate, OD600, 24 h (AID 1089);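 also: growth of clinical yeast isolate S. cerevisiae YJM 789 seeded 1000 cells per well; test concentration not given here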; details: S. cerevisiae YJM789 growth, higher = more signal, called active from +8 up or from −8 down
[3] = fission yeast growth modulation, primary screen, strain 972, OD600, 24 h, no modulator (AID 1090);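 also: basal condition with compound alone and no growth modifier present; test concentration not given here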; details: S. pombe 972 growth, higher = more signal, called active from +8 up or from −8 down
[4] = S. cerevisiae growth modulation with rapamycin, primary screen, strain BY4716, OD600, 96 h (AID 1091); details: higher = more signal, called active from +8 up or from −8 down; also: test concentration not given here
[5] = target: Torsin-1A-interacting protein 2 (Homo sapiens) (UniProt Q8NFQ8); assay: LULL1 binders on small-molecule microarray, primary screen, cell lysate, human LULL1 lysate, 635/667 nm fluorescence (AID 1092); details: hLULL1 lysate binding, 635 nm fluorescence, higher = more signal;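 also: probe is lysate of COS7 cells overexpressing human LULL1; score merges per-feature 667 nm fluorescence with signal-to-noise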
[6] = E. coli growth modulation, two-sided OD650, primary screen, E. coli filamentation project, strain DRC41, 24 h (AID 1093); details: OD650, 24 h, higher = more signal, called active from +8 up or from −8 down;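 also: MC1000 strain lacking acrAB efflux and sulA so SOS filamentation is blocked; test concentration not given here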
[7] = small-molecule microarray binders of probe aLefty2, primary screen, biochemical, biotinylated probe, 635/667 nm fluorescence (AID 1094); details: higher = more signal;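 also: score merges spot fluorescence near 667 nm with spot signal-to-noise ratio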
[8] = system: Noggin (protein binding on small-molecule microarray); assay: Noggin binders on small-molecule microarray, primary screen, biochemical, 635/667 nm fluorescence (AID 1095); details: 635 nm fluorescence, higher = more signal;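 also: score merges 667 nm feature fluorescence with signal to noise over triplicate slides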
[9] = target: Neurogenic locus notch homolog protein 3 (Homo sapiens) (UniProt Q9UM47); assay: NOTCH3 binders on small-molecule microarray, primary screen, biochemical, 635/667 nm fluorescence (AID 1096); details: NOTCH3 binding, 635 nm fluorescence, higher = more signal
[10] = small-molecule microarray binders of probe aEGFR, primary screen, biochemical, biotinylated probe, 635/667 nm fluorescence (AID 1097); details: higher = more signal;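 also: probe is a biotinylated anti-EGFR antibody binding compounds printed on slides; score combines fluorescence near 667 nm and signal to noise of each spot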
[11] = system: Plasmodium falciparum Sir2 (PF13_0152, Sir2A); assay: pfSir2 binders on small-molecule microarrays, primary screen, biochemical, small-molecule microarray, 635 nm fluorescence (AID 1098); details: small-molecule microarray binding, fluorescence 635 nm; higher = more signal;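 also: score merges spot fluorescence intensity with its signal-to-noise ratio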
[12] = small-molecule microarray binders of probe aDKK1, primary screen, biochemical, biotinylated probe, 635/667 nm fluorescence (AID 1099); details: higher = more signal;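 also: score merges 667nm spot fluorescence with signal to noise across triplicate slides; reference of the scale not given here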
[13] = small-molecule microarray binders of probe aCHRDL2, primary screen, biochemical, biotinylated probe, 635/667 nm fluorescence (AID 1100); details: higher = more signal
[14] = splicing luciferase reporter signal modulators, primary screen, spliceosome inhibition project, cell-based, HEK293, splice +/- reporter (AID 1101); details: luminescence, 24 h, higher = more signal, called active from +8 up or from −8 down;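 also: HEK293 cells carrying a splicing-competent luciferase reporter gene; test concentration not given here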
[15] = target: Fibroblast growth factor 10 (Homo sapiens) (UniProt O15520); assay: FGF10 binders on small-molecule microarrays, primary screen, biochemical, small-molecule microarray, 635 nm fluorescence (AID 1102); details: FGF10 binding, fluorescence 635 nm, higher = more signal
[16] = system: glycogen synthase kinase-3 (GSK3A per assay name; protocol says GSK3B); assay: GSK3 binders on small-molecule microarrays, primary screen, biochemical, small-molecule microarray, 635 nm fluorescence, GSK3A (AID 1103); details: small-molecule microarray binding, fluorescence 635 nm; higher = more signal; also: the record names both GSK3A and GSK3B
[17] = target: Epidermal growth factor receptor (Homo sapiens) (UniProt P00533); assay: EGFR binders on small-molecule microarrays, primary screen, biochemical, small-molecule microarray, 635 nm fluorescence (AID 1104); details: EGFR binding, higher = more signal;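 also: score merges 667 nm emission intensity with spot signal to noise over triplicate slides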
[18] = target: Follistatin-related protein 3 (Homo sapiens) (UniProt O95633); assay: FSTL3 binders on small-molecule microarrays, primary screen, biochemical, small-molecule microarray, 635 nm fluorescence (AID 1105); details: FSTL3 binding, higher = more signal;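 also: score merges emission near 667 nm and signal to noise per printed spot across three slides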
[19] = target: Dickkopf-related protein 1 (Homo sapiens) (UniProt O94907); assay: DKK1 binders on small-molecule microarrays, primary screen, biochemical, small-molecule microarray, 635 nm fluorescence scan (AID 1106); details: DKK1 binding, higher = more signal;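 also: score merges emission near 667 nm with signal to noise over three replicate slides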
[20] = system: Inhibin beta A chain (activin A); assay: INHBA (activin A) binders on microarrays, primary screen, biochemical, small-molecule microarray, 635 nm fluorescence scan (AID 1107); details: small-molecule microarray binding, higher = more signal;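 also: mouse activin A protein probed at 4.33 µg/mL on printed slides; score merges bound-protein fluorescence near 667 nm with spot signal-to-noise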

Chain of Neurogenic locus notch homolog protein 3 (Homo sapiens) (Q9UM47 whole entry, looked up): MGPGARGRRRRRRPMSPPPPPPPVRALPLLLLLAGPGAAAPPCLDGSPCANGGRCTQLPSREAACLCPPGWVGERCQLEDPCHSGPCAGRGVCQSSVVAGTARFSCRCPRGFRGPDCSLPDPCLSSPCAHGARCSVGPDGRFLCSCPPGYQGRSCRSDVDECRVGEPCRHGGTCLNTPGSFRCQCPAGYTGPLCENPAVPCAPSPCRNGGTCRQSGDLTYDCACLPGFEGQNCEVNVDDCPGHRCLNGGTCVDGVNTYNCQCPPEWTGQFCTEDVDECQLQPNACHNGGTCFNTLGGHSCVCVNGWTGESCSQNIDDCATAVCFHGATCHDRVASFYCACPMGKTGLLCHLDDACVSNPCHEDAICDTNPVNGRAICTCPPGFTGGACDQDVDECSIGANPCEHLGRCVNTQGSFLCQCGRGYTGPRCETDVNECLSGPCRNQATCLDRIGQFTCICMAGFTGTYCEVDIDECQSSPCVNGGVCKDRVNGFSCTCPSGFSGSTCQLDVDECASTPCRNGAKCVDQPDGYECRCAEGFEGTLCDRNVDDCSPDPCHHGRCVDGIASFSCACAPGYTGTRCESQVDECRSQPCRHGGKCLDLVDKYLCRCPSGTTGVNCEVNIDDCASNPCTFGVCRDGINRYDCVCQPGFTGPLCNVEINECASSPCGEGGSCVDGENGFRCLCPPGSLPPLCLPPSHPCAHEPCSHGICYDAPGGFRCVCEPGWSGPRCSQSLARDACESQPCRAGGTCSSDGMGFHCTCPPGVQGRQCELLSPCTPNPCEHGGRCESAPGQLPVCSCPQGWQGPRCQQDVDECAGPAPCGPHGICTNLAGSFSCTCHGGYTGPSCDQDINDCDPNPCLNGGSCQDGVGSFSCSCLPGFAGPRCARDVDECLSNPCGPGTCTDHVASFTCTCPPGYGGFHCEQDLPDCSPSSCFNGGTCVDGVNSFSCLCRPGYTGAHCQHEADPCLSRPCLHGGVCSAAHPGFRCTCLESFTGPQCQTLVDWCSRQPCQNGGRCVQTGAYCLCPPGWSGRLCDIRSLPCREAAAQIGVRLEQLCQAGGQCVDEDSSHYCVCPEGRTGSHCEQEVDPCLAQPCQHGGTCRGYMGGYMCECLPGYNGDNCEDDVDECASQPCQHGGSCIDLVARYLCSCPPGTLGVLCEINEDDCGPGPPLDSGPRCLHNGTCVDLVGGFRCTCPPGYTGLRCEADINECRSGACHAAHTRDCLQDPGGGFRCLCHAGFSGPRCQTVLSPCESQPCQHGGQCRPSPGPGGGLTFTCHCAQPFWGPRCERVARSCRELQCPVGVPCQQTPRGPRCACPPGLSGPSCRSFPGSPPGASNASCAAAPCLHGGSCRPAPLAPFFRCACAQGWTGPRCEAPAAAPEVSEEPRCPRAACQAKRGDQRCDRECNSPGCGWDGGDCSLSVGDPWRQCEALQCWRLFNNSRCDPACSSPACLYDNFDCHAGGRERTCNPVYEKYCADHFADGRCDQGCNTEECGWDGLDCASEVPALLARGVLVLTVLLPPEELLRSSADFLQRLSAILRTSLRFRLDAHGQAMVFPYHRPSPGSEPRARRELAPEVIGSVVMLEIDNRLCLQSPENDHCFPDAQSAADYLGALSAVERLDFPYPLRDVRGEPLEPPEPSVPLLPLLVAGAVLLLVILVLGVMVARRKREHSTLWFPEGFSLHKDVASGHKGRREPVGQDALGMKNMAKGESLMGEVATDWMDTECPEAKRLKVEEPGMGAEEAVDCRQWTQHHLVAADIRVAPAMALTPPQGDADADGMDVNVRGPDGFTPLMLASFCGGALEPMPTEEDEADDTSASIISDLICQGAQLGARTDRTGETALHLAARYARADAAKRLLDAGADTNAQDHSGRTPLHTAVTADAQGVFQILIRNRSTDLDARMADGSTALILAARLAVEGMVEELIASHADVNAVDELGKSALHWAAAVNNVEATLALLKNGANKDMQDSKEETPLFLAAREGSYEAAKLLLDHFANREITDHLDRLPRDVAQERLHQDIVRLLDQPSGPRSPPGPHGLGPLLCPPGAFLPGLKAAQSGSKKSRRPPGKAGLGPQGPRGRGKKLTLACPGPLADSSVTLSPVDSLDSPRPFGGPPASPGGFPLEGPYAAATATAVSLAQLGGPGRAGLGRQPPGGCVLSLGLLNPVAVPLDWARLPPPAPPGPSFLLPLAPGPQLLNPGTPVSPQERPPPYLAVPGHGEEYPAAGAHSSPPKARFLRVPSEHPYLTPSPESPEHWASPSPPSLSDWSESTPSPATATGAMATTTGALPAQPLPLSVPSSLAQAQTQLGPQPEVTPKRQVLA
Chain of Fibroblast growth factor 10 (Homo sapiens) (O15520 whole entry, looked up): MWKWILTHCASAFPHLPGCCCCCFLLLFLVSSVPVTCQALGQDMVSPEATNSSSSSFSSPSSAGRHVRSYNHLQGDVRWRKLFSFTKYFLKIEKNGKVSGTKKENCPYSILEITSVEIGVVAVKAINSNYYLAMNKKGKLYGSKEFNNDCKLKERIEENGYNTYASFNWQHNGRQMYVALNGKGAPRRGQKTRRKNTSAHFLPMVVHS
Chain of Dickkopf-related protein 1 (Homo sapiens) (O94907 whole entry, looked up): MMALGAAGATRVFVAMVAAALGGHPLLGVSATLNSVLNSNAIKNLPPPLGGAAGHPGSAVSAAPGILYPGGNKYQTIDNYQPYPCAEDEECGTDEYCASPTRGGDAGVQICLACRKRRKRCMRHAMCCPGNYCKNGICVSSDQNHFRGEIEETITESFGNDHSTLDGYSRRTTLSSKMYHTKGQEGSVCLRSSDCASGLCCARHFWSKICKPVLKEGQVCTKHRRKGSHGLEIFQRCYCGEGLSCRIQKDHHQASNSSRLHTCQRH
Chain of Epidermal growth factor receptor (Homo sapiens) (P00533 whole entry, looked up): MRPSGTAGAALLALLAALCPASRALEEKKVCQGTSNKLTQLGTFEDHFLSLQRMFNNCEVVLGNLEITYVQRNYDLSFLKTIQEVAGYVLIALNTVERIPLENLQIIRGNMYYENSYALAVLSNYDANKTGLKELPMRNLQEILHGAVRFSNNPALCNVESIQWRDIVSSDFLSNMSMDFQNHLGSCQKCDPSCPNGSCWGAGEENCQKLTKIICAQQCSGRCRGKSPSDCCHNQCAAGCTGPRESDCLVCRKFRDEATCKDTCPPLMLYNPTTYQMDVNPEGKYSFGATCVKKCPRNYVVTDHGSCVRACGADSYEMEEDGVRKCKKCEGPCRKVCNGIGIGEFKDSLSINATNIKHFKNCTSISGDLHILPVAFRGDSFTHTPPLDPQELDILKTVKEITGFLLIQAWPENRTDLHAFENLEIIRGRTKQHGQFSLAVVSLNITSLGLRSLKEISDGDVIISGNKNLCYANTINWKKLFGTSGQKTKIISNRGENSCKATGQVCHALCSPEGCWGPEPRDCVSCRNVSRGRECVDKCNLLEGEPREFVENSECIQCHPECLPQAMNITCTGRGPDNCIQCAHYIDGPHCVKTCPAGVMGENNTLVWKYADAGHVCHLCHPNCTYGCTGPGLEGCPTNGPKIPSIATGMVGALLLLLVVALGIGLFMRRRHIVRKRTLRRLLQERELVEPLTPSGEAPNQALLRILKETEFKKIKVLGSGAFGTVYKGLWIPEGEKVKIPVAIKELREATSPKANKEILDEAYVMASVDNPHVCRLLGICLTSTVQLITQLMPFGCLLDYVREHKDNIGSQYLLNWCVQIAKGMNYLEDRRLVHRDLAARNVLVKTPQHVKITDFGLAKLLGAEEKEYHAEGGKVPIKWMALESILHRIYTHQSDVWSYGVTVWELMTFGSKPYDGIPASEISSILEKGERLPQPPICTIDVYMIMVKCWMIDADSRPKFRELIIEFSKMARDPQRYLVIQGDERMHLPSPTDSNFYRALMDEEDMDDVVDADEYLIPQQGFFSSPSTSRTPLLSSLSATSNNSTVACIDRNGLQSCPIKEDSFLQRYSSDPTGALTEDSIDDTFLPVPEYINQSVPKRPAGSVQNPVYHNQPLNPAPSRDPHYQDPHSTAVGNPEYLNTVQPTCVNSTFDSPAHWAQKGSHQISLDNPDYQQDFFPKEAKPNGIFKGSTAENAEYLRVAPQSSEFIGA
Chain of Torsin-1A-interacting protein 2 (Homo sapiens) (Q8NFQ8 whole entry, looked up): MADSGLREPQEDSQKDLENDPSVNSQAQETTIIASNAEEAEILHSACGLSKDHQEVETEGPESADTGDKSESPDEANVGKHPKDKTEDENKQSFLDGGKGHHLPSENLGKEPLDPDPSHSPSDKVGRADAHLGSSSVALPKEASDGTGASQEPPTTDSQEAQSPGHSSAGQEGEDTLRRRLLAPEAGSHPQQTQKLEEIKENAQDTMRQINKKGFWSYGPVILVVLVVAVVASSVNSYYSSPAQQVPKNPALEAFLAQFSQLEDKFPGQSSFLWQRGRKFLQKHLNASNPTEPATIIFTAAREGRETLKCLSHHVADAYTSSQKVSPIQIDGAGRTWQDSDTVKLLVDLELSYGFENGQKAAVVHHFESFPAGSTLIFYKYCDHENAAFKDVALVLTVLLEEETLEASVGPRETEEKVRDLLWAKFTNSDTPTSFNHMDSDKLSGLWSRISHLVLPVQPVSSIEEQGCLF
Chain of Follistatin-related protein 3 (Homo sapiens) (O95633 whole entry, looked up): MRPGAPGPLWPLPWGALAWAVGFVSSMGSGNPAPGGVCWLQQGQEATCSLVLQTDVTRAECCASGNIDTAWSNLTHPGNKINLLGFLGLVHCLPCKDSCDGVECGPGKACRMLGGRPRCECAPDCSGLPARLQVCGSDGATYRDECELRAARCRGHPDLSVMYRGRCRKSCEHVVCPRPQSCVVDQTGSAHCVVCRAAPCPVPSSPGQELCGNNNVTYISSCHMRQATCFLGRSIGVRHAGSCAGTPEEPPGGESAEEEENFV

SMILES: O=C(CS)NCCCCCCNC(=O)[C@@H]1C[C@@H]2C(=O)N3CCC[C@H]3C(=O)N2[C@@H]1c1ccc(O)cc1
- composite z-score [1]: 1.14
- z-score [2]: 0.883 (inactive)
- z-score [3]: 0.626 (inactive)
- z-score [4]: 1.07 (inactive)
- composite z-score [5]: 2.54
- z-score [6]: 0.0508 (inactive)
- composite z-score [7]: -0.0903
- composite z-score [8]: -0.221
- composite z-score [9]: 0.165
- composite z-score [10]: -0.118
- composite z-score [11]: 0.425
- composite z-score [12]: -0.207
- composite z-score [13]: 0.597
- z-score [14]: 0.552 (inactive)
- composite z-score [15]: -0.252
- composite z-score [16]: 0.691
- composite z-score [17]: -0.226
- composite z-score [18]: -0.32
- composite z-score [19]: 0.17
- composite z-score [20]: -0.41

SMILES: COC(=O)c1ccc(OC)c(/C=C\CC(OC(C)=O)c2ccccc2)c1 (stereo not given)
- composite z-score [1]: 0.31
- z-score [2]: -1.71 (inactive)
- z-score [3]: -1.34 (inactive)
- z-score [4]: -0.0987 (inactive)
- composite z-score [5]: 0.879
- z-score [6]: 0.759 (inactive)
- composite z-score [7]: -0.208
- composite z-score [8]: 0.0928
- composite z-score [9]: 0.275
- composite z-score [10]: -0.115
- composite z-score [11]: -0.22
- composite z-score [12]: -0.146
- composite z-score [13]: 0.0946
- z-score [14]: -0.582 (inactive)
- composite z-score [15]: -0.207
- composite z-score [16]: 0.147
- composite z-score [17]: 0.643
- composite z-score [18]: 0.137
- composite z-score [19]: 0.305
- composite z-score [20]: 1.89

SMILES: O=C1O[C@@H](c2ccccc2)[C@@H](c2ccccc2)N2[C@@H](c3ccc(O)cc3)[C@]3(C(=O)Nc4ccc(C#CC5=CCCCC5)cc43)[C@@H](C(=O)O)[C@H]12
- composite z-score [1]: 1.53
- z-score [2]: -2.6 (inactive)
- z-score [3]: -3.2 (inactive)
- z-score [4]: -2.21 (inactive)
- composite z-score [5]: 2.86
- z-score [6]: 3.68 (inactive)
- composite z-score [7]: 0.246
- composite z-score [8]: 0.878
- composite z-score [9]: 0.925
- composite z-score [10]: -0.0315
- composite z-score [11]: 1.14
- composite z-score [12]: 0.799
- composite z-score [13]: 0.999
- z-score [14]: -1.05 (inactive)
- composite z-score [15]: 0.277
- composite z-score [16]: 0.653
- composite z-score [17]: 0.035
- composite z-score [18]: 0.545
- composite z-score [19]: 0.0526
- composite z-score [20]: 1.19

SMILES: C=CC[C@]1(C(=O)N2CCOCC2)N=C(c2ccc(OCCCO)cc2)O[C@H]1c1ccccc1
- composite z-score [1]: 0.74
- z-score [2]: -1.8 (inactive)
- z-score [3]: -2.42 (inactive)
- z-score [4]: -1.67 (inactive)
- composite z-score [5]: 3.56
- z-score [6]: 0.382 (inactive)
- composite z-score [7]: -0.0212
- composite z-score [8]: -0.243
- composite z-score [9]: 0.175
- composite z-score [10]: -0.165
- composite z-score [11]: 1.44
- composite z-score [12]: 0.573
- composite z-score [13]: 1.01
- z-score [14]: -0.0214 (inactive)
- composite z-score [15]: 0.182
- composite z-score [16]: 1.28
- composite z-score [17]: -0.201
- composite z-score [18]: -0.524
- composite z-score [19]: 0.142
- composite z-score [20]: 0.862

SMILES: [N-]=[N+]=NCc1ccccc1C[C@]1(C(=O)NCCN2CCOCC2)N=C(c2ccc(OCCCO)cc2)O[C@H]1c1ccccc1N=[N+]=[N-]
- composite z-score [1]: 1.56
- z-score [2]: -0.886 (inactive)
- z-score [3]: 0.246 (inactive)
- z-score [4]: 2.86 (inactive)
- composite z-score [5]: 2.73
- z-score [6]: 1.16 (inactive)
- composite z-score [7]: 0.149
- composite z-score [8]: -0.0313
- composite z-score [9]: 1.1
- composite z-score [10]: 0.0488
- composite z-score [11]: 0.8
- composite z-score [12]: 0.838
- composite z-score [13]: 1.11
- z-score [14]: -0.947 (inactive)
- composite z-score [15]: 0.636
- composite z-score [16]: 1.15
- composite z-score [17]: 0.294
- composite z-score [18]: 0.504
- composite z-score [19]: -0.233
- composite z-score [20]: 0.819

SMILES: CN(C)C(=O)[C@@]1(CCC(=O)OC(C)(C)C)N=C(c2ccc(OCCCO)cc2)O[C@H]1c1ccccc1
- composite z-score [1]: 1.41
- z-score [2]: -0.365 (inactive)
- z-score [3]: -0.0946 (inactive)
- z-score [4]: -0.213 (inactive)
- composite z-score [5]: 3.55
- z-score [6]: -0.444 (inactive)
- composite z-score [7]: 0.346
- composite z-score [8]: 0.94
- composite z-score [9]: 0.0453
- composite z-score [10]: 0.0197
- composite z-score [11]: 1.75
- composite z-score [12]: 0.559
- composite z-score [13]: 0.401
- z-score [14]: -0.919 (inactive)
- composite z-score [15]: 0.0744
- composite z-score [16]: 0.556
- composite z-score [17]: -0.58
- composite z-score [18]: -0.725
- composite z-score [19]: -0.887
- composite z-score [20]: 0.366

SMILES: Cc1cc(C)c(C(O)C2C=CC3C(=O)N(C)C(=O)C3N2Nc2ccccc2)c(C)c1 (stereo not given)
- composite z-score [1]: 0.378
- z-score [2]: -0.304 (inactive)
- z-score [3]: 0.569 (inactive)
- z-score [4]: -0.448 (inactive)
- composite z-score [5]: 2.41
- z-score [6]: -1.32 (inactive)
- composite z-score [7]: 1.24
- composite z-score [8]: 0.0355
- composite z-score [9]: 0.533
- composite z-score [10]: 0.907
- composite z-score [11]: 1.13
- composite z-score [12]: 1.84
- composite z-score [13]: 0.796
- z-score [14]: 0.55 (inactive)
- composite z-score [15]: 0.636
- composite z-score [16]: 0.399
- composite z-score [17]: 0.745
- composite z-score [18]: 0.38
- composite z-score [19]: 0.209
- composite z-score [20]: 1.25

SMILES: COCCOC(=O)N1C(=O)[C@@]2(c3cc(C#CCCO)ccc31)[C@H](C(=O)NC[C@H](O)c1ccccc1)[C@H]1C(=O)O[C@H](c3ccccc3)[C@H](c3ccccc3)N1[C@@H]2c1ccc(O)cc1
- composite z-score [1]: 0.66
- z-score [2]: 1.22 (inactive)
- z-score [3]: 0.572 (inactive)
- z-score [4]: 1.68 (inactive)
- composite z-score [5]: 2.35
- z-score [6]: 0.856 (inactive)
- composite z-score [7]: -0.0862
- composite z-score [8]: 1.7
- composite z-score [9]: 0.459
- composite z-score [10]: -0.137
- composite z-score [11]: 0.0479
- composite z-score [12]: -0.194
- composite z-score [13]: 0.146
- z-score [14]: -0.267 (inactive)
- composite z-score [15]: 0.518
- composite z-score [16]: -0.417
- composite z-score [17]: -0.243
- composite z-score [18]: 0.599
- composite z-score [19]: 0.165
- composite z-score [20]: -0.0769

SMILES: COc1ccc(C#Cc2ccc3c(c2)[C@]2(C(=O)N3)[C@H](c3ccc(O)cc3)N3[C@H](c4ccccc4)[C@H](c4ccccc4)OC(=O)[C@H]3[C@@H]2C(=O)N2CCCCCCC2)cc1
- composite z-score [1]: 1.55
- z-score [2]: -1.51 (inactive)
- z-score [3]: -0.0733 (inactive)
- z-score [4]: 1.15 (inactive)
- composite z-score [5]: 4.08
- z-score [6]: 0.484 (inactive)
- composite z-score [7]: 1.61
- composite z-score [8]: 1.86
- composite z-score [9]: 1.07
- composite z-score [10]: 0.778
- composite z-score [11]: 1.39
- composite z-score [12]: 2.69
- composite z-score [13]: 1.52
- z-score [14]: -0.844 (inactive)
- composite z-score [15]: 1.22
- composite z-score [16]: 1.33
- composite z-score [17]: 1.18
- composite z-score [18]: 1.61
- composite z-score [19]: 1.61
- composite z-score [20]: 1.78

SMILES: CC1CC/C=C\[C@H]2OC34C=CCN(Cc5ccccc5)C(=O)[C@H]3N(CCCCCO)C(=O)[C@@H]4C2C(=O)O1 (stereo not given in full)
- composite z-score [1]: -0.822
- z-score [2]: 0.0898 (inactive)
- z-score [3]: 0.0077 (inactive)
- z-score [4]: -0.506 (inactive)
- composite z-score [5]: -0.259
- z-score [6]: -0.964 (inactive)
- composite z-score [7]: -0.166
- composite z-score [8]: -1.07
- composite z-score [9]: -0.629
- composite z-score [10]: -0.206
- composite z-score [11]: -0.0545
- composite z-score [12]: -0.425
- composite z-score [13]: 0.144
- z-score [14]: 0.537 (inactive)
- composite z-score [15]: -0.423
- composite z-score [16]: -1.42
- composite z-score [17]: -0.713
- composite z-score [18]: -1.19
- composite z-score [19]: -0.892
- composite z-score [20]: -0.0407
